From the supplement of paper PMC13380429

Key:
[1] = test system: Vero E6 infected with SARS-CoV-2; assay: morphology score (similarity to uninfected cells); higher = more like uninfected cells; settings: 24 h
[2] = test system: Vero E6 infected with SARS-CoV-2; assay: SARS-CoV-2 infection rate relative to infected DMSO; higher = more infection, active = 60 or less; settings: 24 h

For `CCOC(=O)c1ccc(-n2cc(Cc3cnc(OCC)nc3)c(=O)nc2SCc2ccc(F)cc2)cc1` (10 µM), the morphology score [1] was 0.18 and the SARS-CoV-2 infection rate [2] was 90.5% (inactive).
For `O=C(CCN1CCN(C(=O)OCc2cc(Cl)cc(Cl)c2)CC1)c1ccc2[nH]c(=O)oc2c1` (10 µM), the morphology score [1] was 0.127 and the SARS-CoV-2 infection rate [2] was 99.5% (inactive).
In the case of `COc1ccc2cc(CCC(C)=O)ccc2c1` [nabumetone] (10 µM), the morphology score [1] is reported as 0.0377 and the SARS-CoV-2 infection rate [2] is reported as 118% (inactive).
For `CC(C)(N)C(=O)N[C@H](COCc1ccccc1)C(=O)N1CCC2(CC1)CN(S(C)(=O)=O)c1ccccc12` [ibutamoren] (10 µM), the morphology score [1] was -0.0834 and the SARS-CoV-2 infection rate [2] was 108% (inactive).
`N=C(N)NC(=O)Cc1c(Cl)cccc1Cl` [guanfacine] (10 µM) was tested, and the morphology score [1] was 0.255 and the SARS-CoV-2 infection rate [2] was 86% (inactive).
For `CC(C)NCC(O)COc1cccc2[nH]ccc12` (stereo not given) [pindolol] (10 µM), the morphology score [1] was 0.0938 and the SARS-CoV-2 infection rate [2] was 104% (inactive).
`CC(C)(C)NC(=O)[C@@H]1C[C@@H]2CCCC[C@@H]2CN1C[C@@H](O)[C@H](Cc1ccccc1)NC(=O)[C@H](CC(N)=O)NC(=O)c1ccc2ccccc2n1` [saquinavir] (10 µM) was tested, and the morphology score [1] was 0.0775 and the SARS-CoV-2 infection rate [2] was 106% (inactive).
In the case of `Nc1ccc(C(=O)Nc2cccc(-c3nc(N4CCOCC4)c4oc5ncccc5c4n3)c2)cn1` (10 µM), the morphology score [1] is reported as 0.168 and the SARS-CoV-2 infection rate [2] is reported as 94.5% (inactive).
For `O=C1COc2c(CCNCCN(C(=O)CCNCCc3ccc(Cl)c(Cl)c3)C3CCCCC3)ccc(O)c2N1` (10 µM), the morphology score [1] was -0.232 and the SARS-CoV-2 infection rate [2] was 100% (inactive).
`C=CC[N+]1([C@H]2C[C@H]3[C@@H]4CC[C@H]5C[C@H](O)[C@@H](N6CCOCC6)C[C@]5(C)[C@H]4CC[C@]3(C)[C@H]2OC(C)=O)CCCC1` (10 µM) was tested, and the morphology score [1] was 0.061 and the SARS-CoV-2 infection rate [2] was 110% (inactive).
